Assay results reported in PubChem BioAssay AID493242 (Broad Institute, 2011).
Entries with a potency or affinity are not part of this list. Activity calls are given as the source filed them. No rule for the calls is given here.

Target: Replicative DNA helicase DnaB (Mycobacterium tuberculosis (strain ATCC 25618 / H37Rv)) (UniProt P9WMR3)
Experiment: Replicative DNA helicase DnaB intein splicing, Mycobacterium tuberculosis, inhibitor dose response, secondary (AID 493242)

Replicative DNA helicase DnaB (Mycobacterium tuberculosis (strain ATCC 25618 / H37Rv)), sequence (P9WMR3 whole entry, looked up): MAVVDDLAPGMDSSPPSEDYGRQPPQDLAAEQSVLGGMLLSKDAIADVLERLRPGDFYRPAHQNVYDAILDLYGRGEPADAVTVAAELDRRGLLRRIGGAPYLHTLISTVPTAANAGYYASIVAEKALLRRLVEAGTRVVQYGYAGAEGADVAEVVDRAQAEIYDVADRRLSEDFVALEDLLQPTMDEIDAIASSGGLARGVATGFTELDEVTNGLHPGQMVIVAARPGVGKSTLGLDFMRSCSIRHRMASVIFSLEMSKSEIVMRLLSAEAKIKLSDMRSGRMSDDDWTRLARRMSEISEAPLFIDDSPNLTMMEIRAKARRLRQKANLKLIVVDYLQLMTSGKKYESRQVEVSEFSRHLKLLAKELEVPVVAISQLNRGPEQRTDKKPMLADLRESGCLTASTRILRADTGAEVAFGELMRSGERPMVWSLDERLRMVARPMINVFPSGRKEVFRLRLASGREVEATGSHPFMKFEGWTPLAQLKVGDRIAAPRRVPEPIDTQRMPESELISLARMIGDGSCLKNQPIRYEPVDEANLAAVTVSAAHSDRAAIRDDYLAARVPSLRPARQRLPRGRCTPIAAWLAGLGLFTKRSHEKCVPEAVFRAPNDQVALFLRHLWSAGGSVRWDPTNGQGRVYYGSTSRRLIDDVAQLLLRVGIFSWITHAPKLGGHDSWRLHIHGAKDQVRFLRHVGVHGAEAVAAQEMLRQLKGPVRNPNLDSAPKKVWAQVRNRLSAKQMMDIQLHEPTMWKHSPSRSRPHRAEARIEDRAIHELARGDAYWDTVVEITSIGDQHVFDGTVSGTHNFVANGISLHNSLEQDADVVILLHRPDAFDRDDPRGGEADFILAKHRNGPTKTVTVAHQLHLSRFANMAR

In the case of `Nc1cn(-c2ccccc2)nc1-c1ccc(F)cc1`, the outcome is reported as “inactive”.
